Results filed as inconclusive are left out. Active and inactive are the calls of the source. Unless noted, the call rests on the fitted dose curve.
Experiments:
[1] = Nuclear factor erythroid 2-related factor 2/antioxidant responsive element (Nrf2/ARE) small molecule agonists: qHTS cell viability counter screen in human keratinocytes (AID 1919968; active means well fitted curve in the direction sought with a large enough effect in the repeat runs; an effect the other way counts as inactive or inconclusive; further: nearly all actives have a fitted effect of over 55% in size)
Procedure, shortened: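 HaCaT ARE reporter line, 1,500 cells/well; 5 h settle, 37 C/5% CO2; cpd in DMSO pinned; 23 h exposure; CellTiter-Fluor, 1 h; fluorescence.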

[2] = Nuclear factor erythroid 2-related factor 2/antioxidant responsive element (Nrf2/ARE) small molecule agonists: luciferase reporter gene qHTS assay in human keratinocytes (AID 1919969); further: nearly all actives have a fitted effect of over 35% in size; further: potency means the concentration at half of the fitted maximal effect
[3] = target: Gonadotropin-releasing hormone receptor (Homo sapiens) (UniProt P30968); assay: Human gonadotropin-releasing hormone receptor (GnRHR) small molecule agonists, calcium flux assay in GnRHR-HEK293 cells (AID 1920063); further: nearly all actives have a fitted effect of over 35% in size
Procedure, shortened: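 GnRHR-HEK293, 1500 cells/well, 18 h 37 C/5% CO2; Ca dye 1 h 37 C; cpd pinned (DMSO), agonist mode; kinetic FL 480/540, 3 min, 1 s reads; 15 conc, n=3.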

[4] = target: KiSS-1 receptor (Homo sapiens) (UniProt Q969F8); assay: Human kisspeptin (KISS1R) small molecule agonists, calcium flux assay in KISS1R-HEK293 cells (AID 1920064; active means well fitted curve in the direction sought with a large enough effect in the repeat runs; an effect the other way counts as inactive or inconclusive)
Procedure, shortened: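 Stable human KISS1R HEK293 line; 18 h plating, 37 C/5% CO2; calcium dye 1 h 37 C; compound pin transfer; kinetic fluorescence Ex/Em 480/540, 3 min.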

[5] = G protein-coupled receptor (GPCR) small molecule agonists, calcium flux assay: HEK293 wild type cell line counter screen (AID 1920065)
Procedure, shortened: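 Kinetic fluorescence at Ex/Em 480/540, recorded every second over 3 min, served as the read-out after compound addition. Each compound was tested at 15 concentrations in triplicate on cells pre-loaded with calcium dye for 1 h.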

[6] = p53 small molecule agonists, cell-based qHTS assay with rat liver microsomes (AID 1963578)
Procedure, shortened: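 p53RE-bla cells were exposed to compounds together with rat liver microsomes (0.5 mg/mL final) and NADPH (0.5 mg/mL final) for 16 h at 37 C, then read by LiveBLAzer beta-lactamase fluorescence after 2 h at room temperature.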

[7] = p53 small molecule agonists, cell-based qHTS assay with human liver microsomes: qHTS cell viability counter screen (AID 1963579); further: nearly all actives have a fitted effect of over 45% in size
Procedure, shortened: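 p53RE-bla cells (4,000/well) were pre-incubated 5 h at 37 C, then given compounds in DMSO plus human liver microsomes (0.5 mg/mL final) and NADPH (0.5 mg/mL final) for 16 h at 37 C. Viability was read by CellTiter-Glo luminescence.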

[8] = p53 small molecule agonists, cell-based qHTS assay with rat liver microsomes: qHTS cell viability counter screen (AID 1963580); further: nearly all actives have a fitted effect of over 45% in size
Procedure, shortened: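 Viability is assessed in parallel with the p53 reporter read: HCT-116 p53RE-bla cells receive compounds plus rat microsomes and NADPH (0.5 mg/mL final apiece), incubate 16 h at 37 C, and then CellTiter-Glo luminescence is recorded.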

[9] = p53 small molecule agonists, cell-based qHTS assay: qHTS cell viability counter screen (AID 1963581); further: nearly all actives have a fitted effect of over 45% in size
Procedure, shortened: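 HCT-116 p53RE-bla cells, 4,000/well, plated 5 h before compound pin transfer; 16 h at 37 C; bla substrate 2 h RT; then CellTiter-Glo, 30 min RT, luminescence.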

[10] = target: 5-hydroxytryptamine receptor 2A (Homo sapiens) (UniProt P28223); assay: 5-hydroxytryptamine receptor 2A (HTR2A) small molecule antagonists, cell-based qHTS assay (AID 1963586); further: nearly all actives have a fitted effect of over 45% in size
Procedure, shortened: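 Antagonist-mode intracellular calcium assay: DOI (4 nM) added after 5 min compound pre-incubation at room temperature to dye-loaded HTR2A-CHO cells. Fluorescence followed for 3 min, sampled every second.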

[11] = target: 5-hydroxytryptamine receptor 2A (Homo sapiens) (UniProt P28223); assay: 5-hydroxytryptamine receptor 2A (HTR2A) small molecule agonists, cell-based qHTS assay (AID 1963587); further: nearly all actives have a fitted effect of over 30% in size
Procedure, shortened: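 CHO cells stably expressing human HTR2A, plated 18 h, loaded with calcium dye 1 h at 37 C. Agonist mode: compounds added and intracellular calcium fluorescence recorded kinetically for 2 min at 1 sec intervals.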

[12] = target: Muscarinic acetylcholine receptor M1 (Homo sapiens) (UniProt P11229); assay: Cholinergic receptor muscarinic 1 (CHRM1) small molecule antagonists, cell-based qHTS assay (AID 1963588); further: nearly all actives have a fitted effect of over 40% in size; further: potency means the concentration at half of the fitted maximal effect
Procedure, shortened: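 CHRM1-CHO calcium-flux assay, antagonist mode. Cells were seeded 18 h, dye-loaded 1 h at 37 C and given compound for 5 min at RT, then acetylcholine was added at 50nM. FDSS fluorescence was read 3 min; 15 concentrations, three runs.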

[13] = target: Muscarinic acetylcholine receptor M1 (Homo sapiens) (UniProt P11229); assay: Cholinergic receptor muscarinic 1 (CHRM1) small molecule agonists, cell-based qHTS assay (AID 1963589); further: nearly all actives have a fitted effect of over 35% in size
Procedure, shortened: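 Human M1 in stable CHO line; 18 h plating, 1 h dye load 37 C; cpd added (agonist mode); Ca2+ fluorescence kinetic read, 1 s intervals; 15 conc, 3 runs.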

[14] = cAMP Responsive Elements (CRE) small molecule agonists, cell-based qHTS assay (AID 1963590)
Procedure, shortened: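 HEK 293T CRE-bla, 2,000 cells/well, 18 h preincubation 37 C/5% CO2; cpds (DMSO) pinned, 3 h; LiveBLAzer B/G FRET substrate, 2 h RT.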

[15] = cAMP Responsive Elements (CRE) small molecule antagonists, cell-based qHTS assay (AID 1963591; active means well fitted inhibition curve with a large enough effect in the signal ratio in the repeat runs, not every such curve was filed as active; the % refers to the signal ratio)
Procedure, shortened: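 Beta-lactamase reporter read by FRET substrate (LiveBLAzer B/G) after 2 h at room temperature. CRE-bla HEK293T cells had received compound plus 0.25 uM (final) NKH477 for 3 h at 37 °C.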

[16] = target: Beta-2 adrenergic receptor (Homo sapiens) (UniProt P07550); assay: Adrenergic beta2 receptor (ADRB2) small molecule antagonists, cell-based qHTS assay (AID 1963592); further: series mostly up to about 92 µM; nearly all actives have a fitted effect of over 50% in size
Procedure, shortened: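 Cells (CHO, stable ADRB2 overexpression) incubated 18-20hr at 37C; compounds added from DMSO; agonist mix (1nM isoproterenol, 100uM IBMX, 25uM Ro-20-1724) added; 0.5hr RT; d2-cAMP and anti-cAMP-cryptate added; 1hr RT; 665/615 nm read.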

[17] = target: D(2) dopamine receptor (Homo sapiens) (UniProt P14416); assay: Dopamine D2 receptor (DRD2) small molecule antagonists, cell-based qHTS assay (AID 1963595; active means well fitted inhibition curve with a large enough effect in the signal ratio in the repeat runs, with a control signal flat; the % refers to the signal ratio)
Procedure, shortened: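 Human DRD2 antagonist qHTS measuring cAMP by HTRF. The cells are exposed to compound for 10 min, then to NKH477 (200 nM) and quinpirole (12 nM) for 30 min at RT, with Ro20-1724 (0.1 mM) present throughout.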

[18] = p53 small molecule agonists, cell-based qHTS assay (AID 1963582; active means well fitted activation curve with a large enough effect in the signal ratio in the repeat runs, not every such curve was filed as active; the % refers to the signal ratio)
Procedure, shortened: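 Reporter line: p53RE-bla. Pre-incubation 5 h, 37 C, 5% CO2; compound (DMSO, pin tool) 16 h, 37 C; B/G FRET substrate 2 h RT; fluorescence intensity read.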

[19] = target: D(2) dopamine receptor (Homo sapiens) (UniProt P14416); assay: Dopamine D2 receptor (DRD2) small molecule agonists, cell-based qHTS assay (AID 1963594); further: nearly all actives have a fitted effect of over 35% in size
Procedure, shortened: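 HEK293 cells stably expressing human DRD2, pre-treated with PDE inhibitor Ro20-1724 (0.1 mM final) and compound 10 min at room temperature, then stimulated with NKH477 (200nM […]) for 30 min. cAMP read by HTRF (665/620 nm).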

[20] = p53 small molecule agonists, cell-based qHTS assay with human liver microsomes (AID 1963577)
Procedure, shortened: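 p53RE-bla reporter cells were pre-incubated 5 h at 37 C, then treated with compounds plus human liver microsomes (0.5 mg/mL final) and NADPH (0.5 mg/mL final) for 16 h at 37 C. Beta-lactamase activity was read by LiveBLAzer fluorescence after 2 h at room temperature.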

Measured: Potency

Chain of 5-hydroxytryptamine receptor 2A (Homo sapiens) (P28223 whole entry, looked up): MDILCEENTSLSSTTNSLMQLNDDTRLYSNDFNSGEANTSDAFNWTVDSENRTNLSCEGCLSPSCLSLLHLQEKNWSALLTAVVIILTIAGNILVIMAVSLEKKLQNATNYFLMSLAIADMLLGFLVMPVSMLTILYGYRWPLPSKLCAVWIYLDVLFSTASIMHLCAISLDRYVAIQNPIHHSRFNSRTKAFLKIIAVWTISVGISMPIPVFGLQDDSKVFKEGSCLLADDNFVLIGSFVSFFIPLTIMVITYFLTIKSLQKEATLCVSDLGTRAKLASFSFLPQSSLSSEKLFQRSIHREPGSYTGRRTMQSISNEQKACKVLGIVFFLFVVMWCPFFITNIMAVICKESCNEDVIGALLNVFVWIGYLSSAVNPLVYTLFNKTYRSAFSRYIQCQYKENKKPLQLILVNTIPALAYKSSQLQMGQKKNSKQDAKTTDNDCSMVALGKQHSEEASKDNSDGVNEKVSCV
Chain of Gonadotropin-releasing hormone receptor (Homo sapiens) (P30968 whole entry, looked up): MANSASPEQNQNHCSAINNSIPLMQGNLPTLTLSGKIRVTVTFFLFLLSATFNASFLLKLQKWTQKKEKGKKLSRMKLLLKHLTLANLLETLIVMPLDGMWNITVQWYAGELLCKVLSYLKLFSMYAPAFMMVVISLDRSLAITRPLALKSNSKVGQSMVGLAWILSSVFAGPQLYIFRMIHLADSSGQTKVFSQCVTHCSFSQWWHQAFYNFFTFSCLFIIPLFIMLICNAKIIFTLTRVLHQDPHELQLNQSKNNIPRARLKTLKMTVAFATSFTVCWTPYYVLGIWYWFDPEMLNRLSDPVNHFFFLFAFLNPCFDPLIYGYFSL
Chain of Beta-2 adrenergic receptor (Homo sapiens) (P07550 whole entry, looked up): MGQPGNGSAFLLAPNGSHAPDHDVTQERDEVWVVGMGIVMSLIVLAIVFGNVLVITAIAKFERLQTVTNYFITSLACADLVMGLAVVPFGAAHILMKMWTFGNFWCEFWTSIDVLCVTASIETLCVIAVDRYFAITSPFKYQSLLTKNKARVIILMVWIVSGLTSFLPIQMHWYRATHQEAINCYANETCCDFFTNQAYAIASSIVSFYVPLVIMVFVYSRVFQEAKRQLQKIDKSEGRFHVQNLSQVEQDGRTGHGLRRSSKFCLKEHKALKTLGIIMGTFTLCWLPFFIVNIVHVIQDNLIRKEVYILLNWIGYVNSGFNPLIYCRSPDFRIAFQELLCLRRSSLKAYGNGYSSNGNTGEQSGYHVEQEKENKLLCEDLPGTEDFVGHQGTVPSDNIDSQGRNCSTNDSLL
Chain of D(2) dopamine receptor (Homo sapiens) (P14416 whole entry, looked up): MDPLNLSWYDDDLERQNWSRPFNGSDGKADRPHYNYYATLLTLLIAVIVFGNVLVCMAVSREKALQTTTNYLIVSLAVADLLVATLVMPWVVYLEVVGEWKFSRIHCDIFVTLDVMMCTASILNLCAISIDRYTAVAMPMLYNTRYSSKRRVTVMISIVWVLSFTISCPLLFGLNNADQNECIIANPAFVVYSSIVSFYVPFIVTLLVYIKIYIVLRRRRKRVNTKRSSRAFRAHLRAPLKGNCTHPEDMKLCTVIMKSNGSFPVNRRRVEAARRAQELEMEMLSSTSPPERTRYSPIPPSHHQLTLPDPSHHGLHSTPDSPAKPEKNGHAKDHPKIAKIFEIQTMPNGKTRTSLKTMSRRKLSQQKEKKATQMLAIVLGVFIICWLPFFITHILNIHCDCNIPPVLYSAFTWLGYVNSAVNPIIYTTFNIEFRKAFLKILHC
Chain of KiSS-1 receptor (Homo sapiens) (Q969F8 whole entry, looked up): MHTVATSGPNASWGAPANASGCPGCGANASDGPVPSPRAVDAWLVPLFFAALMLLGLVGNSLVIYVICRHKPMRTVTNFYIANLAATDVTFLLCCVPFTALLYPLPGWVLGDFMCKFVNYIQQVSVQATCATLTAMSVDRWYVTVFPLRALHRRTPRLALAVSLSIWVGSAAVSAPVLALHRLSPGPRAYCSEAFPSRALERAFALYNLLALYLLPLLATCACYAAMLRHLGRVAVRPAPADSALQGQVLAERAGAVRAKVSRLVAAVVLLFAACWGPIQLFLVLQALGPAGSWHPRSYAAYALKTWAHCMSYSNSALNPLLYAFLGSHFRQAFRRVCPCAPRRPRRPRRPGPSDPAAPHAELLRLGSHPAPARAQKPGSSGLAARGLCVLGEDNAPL
Chain of Muscarinic acetylcholine receptor M1 (Homo sapiens) (P11229 whole entry, looked up): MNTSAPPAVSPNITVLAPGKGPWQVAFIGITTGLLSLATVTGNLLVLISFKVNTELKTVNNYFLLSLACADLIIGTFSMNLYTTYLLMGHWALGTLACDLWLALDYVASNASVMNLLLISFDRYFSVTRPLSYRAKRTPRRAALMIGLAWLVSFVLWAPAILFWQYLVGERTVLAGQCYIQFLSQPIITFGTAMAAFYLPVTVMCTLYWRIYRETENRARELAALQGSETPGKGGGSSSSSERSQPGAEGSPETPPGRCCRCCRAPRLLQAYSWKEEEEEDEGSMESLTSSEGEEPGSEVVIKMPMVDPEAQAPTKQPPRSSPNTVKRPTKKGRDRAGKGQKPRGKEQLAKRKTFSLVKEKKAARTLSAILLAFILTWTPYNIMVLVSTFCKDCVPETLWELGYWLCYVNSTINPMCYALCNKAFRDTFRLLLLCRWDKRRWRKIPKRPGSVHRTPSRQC

CN=C(NC#N)Nc1ccc(C2=NNC(=O)CC2C)cc1 (stereo not drawn)
not listed: [18] | [19] | [20]
inactive: all other assays above

COC(C)OC
not listed: [16] | [20]
inactive: all other assays above

O=C1C(=O)c2ccccc2C(O)=C1C1CCC(c2ccc(Cl)cc2)CC1 (stereo not drawn)
active: [2] 13.3 µM
not listed: [10] | [17] | [18] | [19] | [20]
inactive: all other assays above

CC[C@H]1OC(=O)[C@H](C)[C@@H](O[C@H]2C[C@@](C)(OC)[C@@H](O)[C@H](C)O2)[C@H](C)[C@@H](O[C@@H]2O[C@H](C)C[C@H](N(C)C)[C@H]2O)[C@](C)(O)C[C@@H](C)C(=O)[C@H](C)[C@@H](O)[C@]1(C)O
not listed: [10] | [11] | [12] | [13] | [17] | [19] | [20]
inactive: all other assays above

CCOCC(O)COc1ccc(NC(=O)CC[S+](C)C)cc1 (stereo not drawn)
not listed: [6] | [7] | [8] | [14] | [19]
inactive: all other assays above

CCCC(=O)C(=O)O
active: [12] 10.6 µM
not listed: [20]
inactive: all other assays above

CCCCCC[C@@H](CCC)C(=O)O
not listed: [10] | [20]
inactive: all other assays above

O=C(CN1CCN(Cc2ccc3c(c2)OCO3)CC1)N1c2ccccc2Sc2ccccc21
not listed: [15] | [20]
inactive: all other assays above
